Measurements published in PubChem BioAssay AID1159580 (chemical genetic matrix, 2015).
Hit rate of the full screen: of about 5,500 compounds, about 2,000 (36%) were called active. Not shown: some 18% with an inconclusive outcome. No stated cut-off is given here; in the data, active means normalized growth mostly below about 0.91 (no sharp cut-off); inconclusive means no clear call, values can overlap the other calls; inactive means mostly above about 0.92. The list shows a part of the results.

Assay: chemical genetic growth profiling, strain panel (AID 1159580);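 further: tested at 20 µM; growth read once vehicle control cultures reached saturation at 30 °C; 1 = growth at the plate median or of vehicle wells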
Settings: growth OD
[1] = S. cerevisiae deletion strains, locus YAL013W, strain DEP1, stronger effect = lower value
[2] = S. cerevisiae deletion strains, locus YBR229C, strain ROT2, stronger effect = lower value
[3] = S. cerevisiae deletion strains, locus YDL101C, strain DUN1, stronger effect = lower value
[4] = S. cerevisiae deletion strains, locus YDR150W, strain NUM1, stronger effect = lower value
[5] = S. cerevisiae deletion strains, locus YEL061C, strain CIN8, stronger effect = lower value
[6] = S. cerevisiae deletion strains, locus YGR078C, strain PAC10, stronger effect = lower value
[7] = S. cerevisiae deletion strains, locus YHR030C, strain SLT2, stronger effect = lower value
[8] = S. cerevisiae deletion strains, locus YHR087W, strain rtc3, stronger effect = lower value
[9] = S. cerevisiae deletion strains, locus YJR043C, strain POL32, stronger effect = lower value
[10] = S. cerevisiae deletion strains, locus YJR075W, strain HOC1, stronger effect = lower value
[11] = S. cerevisiae deletion strains, locus YLR039C, strain RIC1, stronger effect = lower value
[12] = S. cerevisiae deletion strains, locus YLR058C, strain SHM2 (second series), stronger effect = lower value
[13] = S. cerevisiae deletion strains, locus YLR085C, strain ARP6, stronger effect = lower value
[14] = S. cerevisiae deletion strains, locus YLR262C, strain YPT6, stronger effect = lower value
[15] = S. cerevisiae deletion strains, locus YML094W, strain GIM5, stronger effect = lower value
[16] = S. cerevisiae deletion strains, locus YMR219W, strain ESC1, stronger effect = lower value
[17] = S. cerevisiae deletion strains, locus YMR263W, strain SAP30, stronger effect = lower value
[18] = S. cerevisiae deletion strains, locus YMR307W, strain GAS1, stronger effect = lower value
[19] = S. cerevisiae deletion strains, locus YNL153C, strain GIM3, stronger effect = lower value
[20] = S. cerevisiae deletion strains, locus YNL298W, strain CLA4 (second series), stronger effect = lower value
[21] = S. cerevisiae deletion strains, locus YNL322C, strain KRE1, stronger effect = lower value
[22] = S. cerevisiae deletion strains, locus YNR030W, strain Alg12, stronger effect = lower value
[23] = S. cerevisiae deletion strains, locus YOL006C, strain TOP1, stronger effect = lower value
[24] = S. cerevisiae deletion strains, locus YPL055C, strain LGE1, stronger effect = lower value
[25] = S. cerevisiae deletion strains, locus YPL241C, strain CIN2, stronger effect = lower value
[26] = S. cerevisiae deletion strains, locus YPR135W, strain CTF4, stronger effect = lower value

Measured: normalized growth

Cc1c(C(=O)O)cc(-c2ccccc2)n1-c1ccccc1
active: [7] 0.613 | [11] 0.674 | [13] 0.654 | [14] 0.66 | [18] 0.467 | [26] 0.64
inactive: [1] 0.988 | [2] 1.01 | [3] 1 | [4] 0.892 | [5] 0.941 | [6] 0.999 | [8] 0.985 | S. cerevisiae deletion strains, locus YJL187C, strain SWE1, stronger effect = lower value 0.988 | [9] 0.999 | [10] 0.959 | S. cerevisiae deletion strains, locus YKL190W, strain CNB1, stronger effect = lower value 0.975 | [12] 1.01 | [15] 0.945 | [16] 0.998 | [17] 0.981 | [19] 0.952 | [20] 0.869 | [21] 1 | [22] 0.923 | [23] 0.85 | [24] 0.865 | [25] 0.907 | S. cerevisiae strains, strain wild type, stronger effect = lower value 0.987

Cc1nn(-c2ccccc2)nc1C(=O)NC(=O)N1CCCC1
inactive: [1] 0.992 | [2] 0.983 | [3] 0.949 | S. cerevisiae deletion strains, locus YDL134C, strain PPH21, stronger effect = lower value 1.01 | [4] 0.871 | [5] 1.02 | [6] 0.964 | [7] 0.94 | [8] 1.03 | [9] 0.977 | [10] 0.995 | [11] 0.998 | [12] 0.997 | [13] 1.02 | [14] 1.02 | [15] 1.02 | [16] 0.997 | [17] 0.987 | [18] 0.927 | S. cerevisiae deletion strains, locus YNL128W, strain TEP1, stronger effect = lower value 0.991 | [19] 0.986 | [20] 1.01 | [21] 0.995 | [22] 1 | [23] 0.955 | [24] 1 | [25] 0.965 | [26] 0.949

Cc1cc(OC(=O)N2CCCCC2)c(C(C)C)cc1[N+](C)(C)C
inactive: S. cerevisiae deletion strains, locus YAL021C, strain ccr4, stronger effect = lower value 0.994 | S. cerevisiae deletion strains, locus YAL026C, strain drs2, stronger effect = lower value 1.03 | S. cerevisiae deletion strains, locus YAL030W, strain snc1, stronger effect = lower value 1.01 | S. cerevisiae deletion strains, locus YBL061C, strain skt5, stronger effect = lower value 1.01 | S. cerevisiae deletion strains, locus YBR009C, strain hhf1, stronger effect = lower value 0.992 | S. cerevisiae deletion strains, locus YBR023C, strain chs3, stronger effect = lower value 1.01 | S. cerevisiae deletion strains, locus YBR171W, strain sec66, stronger effect = lower value 1.01 | S. cerevisiae deletion strains, locus YBR231C, strain swc5, stronger effect = lower value 1.02 | S. cerevisiae deletion strains, locus YBR279W, strain paf1, stronger effect = lower value 1.01 | S. cerevisiae deletion strains, locus YCL011C, strain gbp2, stronger effect = lower value 0.998 | S. cerevisiae deletion strains, locus YCL016C, strain dcc1, stronger effect = lower value 0.987 | S. cerevisiae deletion strains, locus YCL069W, strain vba3, stronger effect = lower value 1 | S. cerevisiae deletion strains, locus YCR088W, strain abp1, stronger effect = lower value 1.01 | S. cerevisiae deletion strains, locus YDL005C, strain med2, stronger effect = lower value 1.02 | S. cerevisiae deletion strains, locus YDL040C, strain nat1, stronger effect = lower value 1.01 | S. cerevisiae deletion strains, locus YDR001C, strain nth1, stronger effect = lower value 1.01 | S. cerevisiae deletion strains, locus YDR069C, strain doa4, stronger effect = lower value 1.03 | S. cerevisiae deletion strains, locus YDR137W, strain rgp1, stronger effect = lower value 1.03 | S. cerevisiae deletion strains, locus YDR159W, strain sac3, stronger effect = lower value 1.06 | S. cerevisiae deletion strains, locus YDR195W, strain ref2 0.997 | S. cerevisiae deletion strains, locus YDR297W, strain sur2, stronger effect = lower value 1.01 | S. cerevisiae deletion strains, locus YDR334W, strain swr1, stronger effect = lower value 1 | S. cerevisiae deletion strains, locus YDR335W, strain msn5, stronger effect = lower value 1.01 | S. cerevisiae deletion strains, locus YDR392W, strain spt3, stronger effect = lower value 0.995 | S. cerevisiae deletion strains, locus YEL003W, strain gim4, stronger effect = lower value 1.01 | S. cerevisiae deletion strains, locus YEL037C, strain rad23, stronger effect = lower value 1 | S. cerevisiae deletion strains, locus YEL061C, strain CIN8 (second series), stronger effect = lower value 1.01 | S. cerevisiae deletion strains, locus YER015W, strain faa2, stronger effect = lower value 1 | S. cerevisiae deletion strains, locus YER016W, strain bim1, stronger effect = lower value 1.01 | S. cerevisiae deletion strains, locus YER111C, strain swi4, stronger effect = lower value 1.01 | S. cerevisiae deletion strains, locus YER155C, strain BEM2 (second series), stronger effect = lower value 0.998 | S. cerevisiae deletion strains, locus YFR010W, strain ubp6, stronger effect = lower value 1.02 | S. cerevisiae deletion strains, locus YGL167C, strain pmr1, stronger effect = lower value 1.01 | S. cerevisiae deletion strains, locus YGL173C, strain kem1, stronger effect = lower value 1.02 | S. cerevisiae deletion strains, locus YGL227W, strain vid30, stronger effect = lower value 0.999 | S. cerevisiae deletion strains, locus YGL240W, strain doc1, stronger effect = lower value 1.02 | S. cerevisiae deletion strains, locus YGL253W, strain hxk2, stronger effect = lower value 1.01 | S. cerevisiae deletion strains, locus YHR013C, strain ard1, stronger effect = lower value 0.995 | S. cerevisiae deletion strains, locus YHR027C, strain rpn1, stronger effect = lower value 1.01 | [7] 1 | S. cerevisiae deletion strains, locus YHR079C, strain IRE1, stronger effect = lower value 1.01 | S. cerevisiae deletion strains, locus YHR142W, strain chs7, stronger effect = lower value 0.986 | S. cerevisiae deletion strains, locus YJL092W, strain hpr5, stronger effect = lower value 1.01 | S. cerevisiae deletion strains, locus YJL095W, strain BCK1 (second series), stronger effect = lower value 1 | S. cerevisiae deletion strains, locus YJL095W, strain BCK1, stronger effect = lower value 1.01 | S. cerevisiae deletion strains, locus YJL115W, strain asf1, stronger effect = lower value 1.02 | S. cerevisiae deletion strains, locus YJL129C, strain trk1, stronger effect = lower value 1.03 | S. cerevisiae deletion strains, locus YJL154C, strain vps35, stronger effect = lower value 1.01 | S. cerevisiae deletion strains, locus YJL164C, strain tpk1, stronger effect = lower value 1 | S. cerevisiae deletion strains, locus YJL166W, strain qcr8, stronger effect = lower value 1.05 | S. cerevisiae deletion strains, locus YJR066W, strain TOR1, stronger effect = lower value 0.911 | S. cerevisiae deletion strains, locus YKL160W, strain elf1, stronger effect = lower value 0.988 | S. cerevisiae deletion strains, locus YKR026C, strain gcn3, stronger effect = lower value 1 | S. cerevisiae deletion strains, locus YKR091W, strain srl3, stronger effect = lower value 1 | S. cerevisiae deletion strains, locus YLL001W, strain dnm1, stronger effect = lower value 1 | S. cerevisiae deletion strains, locus YLL026W, stronger effect = lower value 1.03 | S. cerevisiae deletion strains, locus YLL041C, strain sdh2, stronger effect = lower value 1.03 | S. cerevisiae deletion strains, locus YLR027C, strain aat2, stronger effect = lower value 1.01 | S. cerevisiae deletion strains, locus YLR113W, strain HOG1, stronger effect = lower value 1 | S. cerevisiae deletion strains, locus YLR221C, strain rsa3, stronger effect = lower value 1.01 | S. cerevisiae deletion strains, locus YLR258W, strain gsy2, stronger effect = lower value 0.987 | S. cerevisiae deletion strains, locus YLR262C, strain YPT6 (second series), stronger effect = lower value 1.03 | S. cerevisiae deletion strains, locus YLR320W, strain mms22, stronger effect = lower value 1.02 | S. cerevisiae deletion strains, locus YLR342W, strain FKS1, stronger effect = lower value 1.01 | S. cerevisiae deletion strains, locus YLR357W, strain rsc2, stronger effect = lower value 1.06 | S. cerevisiae deletion strains, locus YLR370C, strain arc18, stronger effect = lower value 0.989 | S. cerevisiae deletion strains, locus YLR384C, strain iki3, stronger effect = lower value 0.999 | S. cerevisiae deletion strains, locus YML120C, strain ndi1, stronger effect = lower value 1 | S. cerevisiae deletion strains, locus YMR058W, strain fet3, stronger effect = lower value 1.02 | S. cerevisiae deletion strains, locus YMR125W, strain sto1, stronger effect = lower value 1.01 | S. cerevisiae deletion strains, locus YMR129W, stronger effect = lower value 1.01 | S. cerevisiae deletion strains, locus YMR205C, strain PFK2, stronger effect = lower value 1.02 | S. cerevisiae deletion strains, locus YMR231W, strain pep5, stronger effect = lower value 1.01 | S. cerevisiae deletion strains, locus YNL071W, strain lat1, stronger effect = lower value 1.01 | S. cerevisiae deletion strains, locus YNL183C, strain NPR1, stronger effect = lower value 0.949 | S. cerevisiae deletion strains, locus YNL209W, strain ssb2, stronger effect = lower value 1 | S. cerevisiae deletion strains, locus YNL248C, strain rpa49, stronger effect = lower value 1.02 | S. cerevisiae deletion strains, locus YNL322C, strain KRE1 (second series), stronger effect = lower value 1 | S. cerevisiae deletion strains, locus YNR049C, strain mso1, stronger effect = lower value 1.01 | S. cerevisiae deletion strains, locus YOR001W, strain rrp6, stronger effect = lower value 1.04 | S. cerevisiae deletion strains, locus YOR070C, strain gyp1, stronger effect = lower value 1 | S. cerevisiae deletion strains, locus YOR080W, strain dia2, stronger effect = lower value 1.01 | S. cerevisiae deletion strains, locus YOR083W, strain WHI5, stronger effect = lower value 0.975 | S. cerevisiae deletion strains, locus YOR106W, strain vam3, stronger effect = lower value 0.99 | S. cerevisiae deletion strains, locus YOR231W, strain MKK1, stronger effect = lower value 0.999 | S. cerevisiae deletion strains, locus YOR265W, strain rbl2, stronger effect = lower value 0.98 | S. cerevisiae deletion strains, locus YOR270C, strain vph1, stronger effect = lower value 1.08 | S. cerevisiae deletion strains, locus YOR290C, strain snf2, stronger effect = lower value 0.988 | S. cerevisiae deletion strains, locus YPL051W, strain arl3, stronger effect = lower value 1.01 | S. cerevisiae deletion strains, locus YPL078C, strain atp4, stronger effect = lower value 0.99 | S. cerevisiae deletion strains, locus YPL106C, strain sse1, stronger effect = lower value 1.01 | S. cerevisiae deletion strains, locus YPL240C, strain hsp82, stronger effect = lower value 1.01 | S. cerevisiae deletion strains, locus YPL256C, strain CLN2, stronger effect = lower value 0.978
